Values joined by “and” are separate entries in the source; they are usually repeats but may differ in a detail not shown here. Equal entries are not always repeated. Results filed as inconclusive are left out. Active and inactive are the calls of the source. Unless noted, calls follow the shape of the dose curve; as a rule, active = well fitted curve in the direction sought with a large enough effect; inconclusive = small, poorly fitted or top-dose-only effect, or another doubt; inactive = no such curve, though single readings can be large; an effect the other way counts as inactive or inconclusive.
How the values were obtained:
[1] = molecular target: Alpha-galactosidase (Coffea arabica) (UniProt Q42656); assay: Counterscreen for Glucocerebrosidase Inhibitors: qHTS Assay for Coffee Bean alpha-Galactosidase at pH 5.9 (AID 998); conditions: coffee bean alpha-galactosidase enzyme assay; series mostly up to 76.9 µM;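 also: plate controls were uninhibited enzyme for no effect and no-enzyme basal signal for full effect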
Procedure, shortened: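 Fluorogenic 4-MU substrate hydrolysis, 80 uM substrate and 2 nM coffee bean alpha-galactosidase, pH 5.9 citrate buffer, 20 min at room temperature, then NaOH/glycine stop. Titration 0.7 nM–77 uM, normalized to no-enzyme and enzyme controls, AC50 via Hill equation.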

[2] = molecular target: Alpha-galactosidase A (Homo sapiens) (UniProt P06280); assay: Counterscreen for Glucocerebrosidase Inhibitors: qHTS Assay for Human alpha-Galactosidase at pH 4.5 (AID 992); conditions: purified enzyme, fluorogenic substrate; series mostly up to 76.9 µM; also: 0% is about no effect
Procedure, shortened: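 Each compound is preincubated briefly with 2 nM enzyme before substrate addition (80 uM); plates then sit 20 min at ambient temperature, are quenched with 1M NaOH/1M glycine, and read fluorometrically.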

[3] = molecular target: alpha-glucosidase (Oryza sativa, rice) (UniProt Q653V4); assay: Counterscreen for Glucocerebrosidase Inhibitors: qHTS Assay for Rice alpha-Glucosidase at pH 5.0 (AID 997); conditions: rice alpha-glucosidase enzyme activity; series mostly up to 76.9 µM;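 also: 0% = full activity with enzyme and -100% = basal without enzyme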
Procedure, shortened: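 Endpoint fluorogenic assay at pH 5.0: compounds (0.7 nM to 77 uM) titrated against 4 nM rice enzyme and 400 uM 4-MU-alpha-glucoside for 20 min at room temperature; NaOH/glycine stop, read ex 365/em 440 nm, Hill-fitted AC50.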

[4] = Cell Viability - LYMP2-020 (AID 986); conditions: series mostly up to 92.2 µM; also: nearly all actives have a fitted effect of over 55% in size; also: potency is read from the fitted curve at half-maximal effect
Procedure, shortened: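 Cells at 2500 per well receive a 24 hr compound exposure at 37 C. Viability is measured as ATP-dependent luciferase luminescence, with AC50 modeled from qHTS concentration-response curves.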

[5] = qHTS Assay for Lipid Storage Modulators (AID 1519; calls by dose curve; as to activity change, negative = inhibition: % is scaled to controls: 0 for no effect and ±100 for the full control effect); conditions: Drosophila S3 cells, BODIPY lipid droplet/cell ratio, laser cytometry, cells loaded with oleic acid
Procedure, shortened: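 Cells seeded at 5,000 per well were treated with compounds over a concentration series and loaded with oleic acid (400 uM, as added). Lipid droplet fluorescence (488 nm excitation, 500-530 nm channel) was read by laser-scanning cytometry and normalized to 20 uM Triacsin C.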

[6] = Cell Viability - LYMP2-002 (AID 977); conditions: LYMP2-002 lymphoblastoid cell viability, qHTS; series mostly up to 92.2 µM; also: potency is read from the fitted curve at half-maximal effect
Procedure, shortened: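 Human lymphoblastoid cells (2500/well) in complete medium were preincubated 5 hr at 37 C, then exposed to compounds for 24 hr at 37 C. Intracellular ATP was read by CellTiter-Glo luminescence; AC50 came from Hill-equation concentration-response fits.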

[7] = Cell Viability - LYMP2-006 (AID 978); conditions: LYMP2-006 lymphoblastoid cell viability, qHTS; series mostly up to 92.2 µM; also: nearly all actives have a fitted effect of over 60% in size; also: potency is read from the fitted curve at half-maximal effect
Procedure, shortened: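 Potency values are Hill-fit AC50s for decreases in intracellular ATP (CellTiter-Glo luminescence). LYMP2-006 lymphoblastoid cells, 2500 per well, were exposed to compound in complete culture medium for 24 hr at 37 C.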

[8] = Cell Viability - LYMP2-007 (AID 979); conditions: LYMP2-007 lymphoblastoid cell viability; series mostly up to 92.2 µM;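 also: cells exposed to compound for 24 h before reading; nearly all actives have a fitted effect of over 60% in size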; also: potency is read from the fitted curve at half-maximal effect
Procedure, shortened: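 Measured via luciferase-based ATP quantitation: lymphoblastoid cells, 24 hr compound exposure at 37 C, AC50 from Hill fits.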

[9] = Cell Viability - LYMP2-008 (AID 980); conditions: LYMP2-008 lymphoblastoid cell viability, qHTS; series mostly up to 92.2 µM; also: nearly all actives have a fitted effect of over 60% in size; also: potency is read from the fitted curve at half-maximal effect
Procedure, shortened: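 Measured: ATP-dependent luminescence, proportional to viable cell number, in human lymphoblastoid cells treated 24 hr with compound in complete culture medium. Values are AC50s from Hill-equation modelling of qHTS titrations.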

[10] = Cell Viability - LYMP2-010 (AID 981); conditions: LYMP2-010 lymphoblastoid cell viability, qHTS; series mostly up to 92.2 µM; also: nearly all actives have a fitted effect of over 55% in size; also: potency is read from the fitted curve at half-maximal effect
Procedure, shortened: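 This 24 hr viability screen uses LYMP2-010 lymphoblastoid cells, quantifies ATP via luciferase luminescence, and derives AC50 from Hill fits of qHTS concentration-response data.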

[11] = Cell Viability - LYMP2-012 (AID 982); conditions: LYMP2-012 lymphoblastoid cell viability qHTS; series mostly up to 92.2 µM;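 also: cellular ATP by luciferase luminescence where a drop means cytotoxicity; cells exposed to compound for one day before reading; nearly all actives have a fitted effect of over 55% in size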; also: potency is read from the fitted curve at half-maximal effect
[12] = Cell Viability - LYMP2-014 (AID 983); conditions: LYMP2-014 lymphoblastoid cells, viability qHTS; series mostly up to 92.2 µM; also: nearly all actives have a fitted effect of over 50% in size; also: potency is read from the fitted curve at half-maximal effect
Procedure, shortened: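 Quantitative HTS in lymphoblastoid cells: 24 hr compound exposure, then CellTiter-Glo ATP luminescence. Positive control was tetraoctylammonium bromide, 6.4pM to 92 uM.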

[13] = Cell Viability - LYMP2-016 (AID 984); conditions: LYMP2-016 lymphoblastoid cell viability, qHTS; series mostly up to 92.2 µM; also: nearly all actives have a fitted effect of over 55% in size; also: potency is read from the fitted curve at half-maximal effect
Procedure, shortened: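 Cytotoxicity was scored by luminescent ATP content (CellTiter-Glo) after 24 h compound exposure at 37 C of a human lymphoblastoid line at 2500 cells/well. Concentration-response data were fitted to the Hill equation for AC50.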

[14] = Cell Viability - LYMP2-018 (AID 985); conditions: LYMP2-018 lymphoblastoid cells, viability (qHTS); series mostly up to 92.2 µM; also: nearly all actives have a fitted effect of over 50% in size; also: potency is read from the fitted curve at half-maximal effect
Procedure, shortened: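 In this qHTS viability assay, cells are treated for 24 hr and cellular ATP is quantified by luciferase-based luminescence, with tetraoctylammonium bromide as positive control.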

[15] = Cell Viability - LYMP2-022 (AID 987); conditions: LYMP2-022 lymphoblastoid cell viability; series mostly up to 92.2 µM; also: nearly all actives have a fitted effect of over 55% in size; also: potency is read from the fitted curve at half-maximal effect
Procedure, shortened: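 In this qHTS cytotoxicity screen, compound titrations were incubated 24 hr at 37 C with human lymphoblastoid cells in complete medium. Luciferase-based ATP luminescence provided the viability signal.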

[16] = Cell Viability - LYMP2-024 (AID 988); conditions: LYMP2-024 lymphoblastoid cell viability; series mostly up to 92.2 µM; also: nearly all actives have a fitted effect of over 60% in size; also: potency is read from the fitted curve at half-maximal effect
Procedure, shortened: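 Cells at 2500 per well received compound for 24 hr after a 5 hr settling period. Viability was scored by CellTiter-Glo luminescence, with AC50 from Hill fits.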

[17] = Cell Viability - LYMP1-002 - Assay at 24 hr (AID 993); conditions: LYMP1-002 lymphoblastoid cells viability; series mostly up to 92.2 µM; also: potency is read from the fitted curve at half-maximal effect
Procedure, shortened: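 Viability was judged from intracellular ATP using a luciferase read-out, following a 24-hour compound incubation at 37 C of lymphoblastoid cells seeded at 2500 per well. Concentration-response data were fitted to the Hill equation for AC50.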

[18] = Cell Viability - LYMP1-002 - Assay at 40 hr (AID 994); conditions: LYMP1-002 lymphoblastoid cell viability; series mostly up to 92.2 µM; also: nearly all actives have a fitted effect of over 60% in size; also: potency is read from the fitted curve at half-maximal effect
Procedure, shortened: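 Concentration-dependent ATP loss after 40 hr treatment at 37 C defined toxicity; AC50 values were obtained by fitting the standard Hill equation.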

[19] = Validation of Assay for Modulators of Lamin A Splicing (AID 1459; active = well fitted curve in the direction sought with a large enough effect in the signal ratio; the % refers to the signal ratio;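 also: cells exposed to compound for two days before reading; 0% is about no effect; ratio rise marks activators and ratio drop marks inhibitors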); conditions: Lamin A splicing dual RFP/GFP fluorescence reporter; series mostly up to 9.22 µM
Procedure, shortened: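 Splicing correction read as GFP (500-530 nm) over DsRed2 (575-640 nm) object intensity after 48 h compound exposure of reporter HeLa S3 clones (600 cells/well, 2% FBS medium); ancitabine and cycloheximide titrations, 0.5% DMSO as vehicle.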

[20] = Cell Viability - LYMP2-026 (AID 989); conditions: LYMP2-026 lymphoblastoid cell viability, qHTS; series mostly up to 92.2 µM; also: % is scaled to controls: 0 for no effect and ±100 for the full control effect; nearly all actives have a fitted effect of over 50% in size
Procedure, shortened: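 Acute toxicity screen in complete culture medium, with 24 hr compound exposure at 37 C. Viability read as cellular ATP via luciferase reaction, with tetraoctylammonium bromide (6.4pM to 92 uM) as positive control.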

[21] = measured here: cell count channel max response
[22] = measured here: lipid channel max response

Chain of Alpha-galactosidase A (Homo sapiens) (P06280 whole entry, looked up): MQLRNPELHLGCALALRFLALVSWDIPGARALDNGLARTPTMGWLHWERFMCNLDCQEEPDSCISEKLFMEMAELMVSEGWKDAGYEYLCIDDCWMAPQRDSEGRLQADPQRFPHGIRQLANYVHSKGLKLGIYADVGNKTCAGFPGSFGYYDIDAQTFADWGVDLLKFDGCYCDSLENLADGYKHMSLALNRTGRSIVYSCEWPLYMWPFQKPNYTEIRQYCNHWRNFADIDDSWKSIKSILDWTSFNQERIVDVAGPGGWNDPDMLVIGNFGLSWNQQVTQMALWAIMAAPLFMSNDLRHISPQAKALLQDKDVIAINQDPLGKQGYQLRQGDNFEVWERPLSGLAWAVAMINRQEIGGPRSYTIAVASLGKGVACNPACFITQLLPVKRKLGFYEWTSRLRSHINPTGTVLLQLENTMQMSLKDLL
Chain of Alpha-galactosidase (Coffea arabica) (Q42656 whole entry, looked up): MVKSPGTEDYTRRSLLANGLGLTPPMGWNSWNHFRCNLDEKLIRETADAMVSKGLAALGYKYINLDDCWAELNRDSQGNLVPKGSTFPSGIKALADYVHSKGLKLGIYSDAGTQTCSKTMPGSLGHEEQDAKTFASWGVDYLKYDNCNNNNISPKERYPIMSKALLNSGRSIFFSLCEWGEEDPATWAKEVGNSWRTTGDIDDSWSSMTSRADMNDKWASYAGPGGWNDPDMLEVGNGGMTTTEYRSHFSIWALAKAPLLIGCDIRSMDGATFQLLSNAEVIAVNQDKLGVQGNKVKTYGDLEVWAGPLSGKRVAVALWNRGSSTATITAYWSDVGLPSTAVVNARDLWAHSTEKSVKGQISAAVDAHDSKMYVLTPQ

CCCOc1ccccc1-c1nc2n[nH]nc2c(=O)[nH]1
inactive: outcome [1]

NC(=O)CN1CCCC1=O
inactive: outcome [2] | outcome [3] | outcome [1]

Oc1ccc(Cl)cc1Cc1cc(Cl)ccc1O
active: Potency [4] 39800 nM

c1ccc2nc(N3CCNCC3)ccc2c1
inactive: outcome [2] | outcome [3] | outcome [1]

COC(=O)C1=CCCN(C)C1
inactive: outcome [2] | outcome [3] | outcome [1]

Clc1ccc(CO/N=C(\Cn2ccnc2)c2ccc(Cl)cc2Cl)c(Cl)c1
inactive: activity change, negative = inhibition ([5]; at 57.5 µM (top of the series)) 5.8%
5.32%: max response [5, 22]
-2.06%: max response [5, 21]

CN(C)C(=S)SSC(=S)N(C)C
active: Potency [6] 316 nM | Potency [7] 251 nM | Potency [8] 316 nM | Potency [9] 251 nM | Potency [10] 251 nM | Potency [11] 199 nM | Potency [12] 199 nM | Potency [13] 316 nM | Potency [14] 199 nM | Potency [4] 398 nM | Potency [15] 158 nM | Potency [16] 251 nM | Potency [17] 316 nM | Potency [18] 3980 nM

CC(C)[N+](C)(CCC(C(N)=O)(c1ccccc1)c1ccccc1)C(C)C
-9.77% and 16.5%: max response [5, 22]
-8.79% and 5.39%: max response [5, 21]
inactive: activity change, negative = inhibition ([5]; at 25.7 µM (top of the series)) -0.769% | activity change, negative = inhibition ([5]; at 57.5 µM (top of the series)) 9.64%

O=C(CCCN1CCC(O)(c2cccc(C(F)(F)F)c2)CC1)c1ccc(F)cc1
inactive: outcome [1]

CCCCCCCCC(=O)NCc1ccc(O)c(OC)c1
1.44% and 21.8%: max response [5, 21]
inactive: outcome [2] | outcome [3] | outcome [1] | outcome [19] | activity change, negative = inhibition ([5]; at 57.5 µM (top of the series)) -0.202% and 0.982%
3.12% and 22.1%: max response [5, 22]

CNC(=O)Oc1cccc2ccccc12
inactive: Potency [6] | Potency [7] | Potency [8] | Potency [9] | Potency [10] | Potency [11] | Potency [12] | Potency [13] | Potency [14] | Potency [4] | Potency [15] | Potency [16] | Potency [20] | Potency [17] | Potency [18]

— PubChem BioAssay (NCATS)
